MEP2-GFP yeast: modulators of TOR pathway MEP2-GFP in S. cerevisiae. S. cerevisiae MEP2-GFP strain, flow cytometry GFP, 3 h; 100% = DMSO control level. GFP response vs DMSO, % at 10 µM. actives 0.51% (n = 330,000);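 active = GFP response versus DMSO above a set limit, roughly screen mean plus 3 SD, cut at about 180% in these data; inconclusive = fewer than 70 cells counted for a yeast strain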;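 also: median GFP fluorescence of the barcode-gated MEP2-GFP cells per well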
CIT2 TOR yeast: alters CIT2-GFP fluorescence in TOR pathway yeast screen. S. cerevisiae CIT2-GFP strain, flow cytometry, 3 h; 100 means same as DMSO wells. GFP response vs DMSO, % at 10 µM. actives 0.065% (n = 320,000);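 active = GFP response relative to DMSO above a set limit, near the screen mean plus 3 SD, cut at about 150% in these data; inconclusive = Fewer than 70 cells measured for a yeast strain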;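 also: ratio of well median GFP fluorescence to mean of DMSO wells on the plate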
LAP4 TOR yeast: alters LAP4-GFP fluorescence in TOR pathway yeast screen. S. cerevisiae LAP4-GFP multiplex, flow cytometry GFP, 3 h; median GFP as percent of DMSO wells. GFP response vs DMSO, % at 10 µM. actives 0.34% (n = 320,000). AID 2023;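 active = GFP response vs DMSO above a set limit, about the screen mean plus 3 SD, cut at about 150% in these data; inconclusive = under 70 cell events counted for the yeast strain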
RPL19A TOR yeast: yeast TOR pathway RPL19A-GFP modulation; actives 0.3% (n = 330,000); S. cerevisiae RPL19A-GFP strain, flow cytometry, 3 h; active compounds read low; percent response vs DMSO, % at 10 µM;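 active = percent response vs DMSO below 50%; inconclusive = fewer than 70 events counted for the yeast strain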;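 also: median channel GFP fluorescence of the barcoded RPL19A-GFP strain; ratio of sample median GFP to plate DMSO average so 100% = DMSO; lower means less RPL19A-GFP as with rapamycin TOR inhibition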
VLA-4 inh: inhibition in a human VLA-4 binding assay | inhibition, % (about 7 µM as worked out from the volumes in the protocol) | actives 0.2% (n = 330,000) | VLA-4 expressing cells, ligand binding flow cytometry | AID 2557 | P13612; in the data active = inhibition above about 50%
AGP1 TOR yeast: modulators of TOR pathway AGP1-GFP in S. cerevisiae; actives 0.02% (n = 320,000); GFP response vs DMSO, % at 10 µM; S. cerevisiae AGP1-GFP multiplex flow cytometry, 3 h; GFP as percent of DMSO wells; AID 2066;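 active = GFP response relative to DMSO above a set limit, near screen average plus 3 SD, cut at about 150% in these data; inconclusive = fewer than 70 cells counted for the yeast strain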;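 also: median GFP channel fluorescence of the gated AGP1 strain per well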
* hit, by the source's call; i = inactive; ? = inconclusive; · = no result shown; [ ] = dose if it differs, or a comment. Most compounds without a hit are left out; they make up all but 1.1% or so of the library.

SMILES | MEP2-GFP yeast | CIT2 TOR yeast | LAP4 TOR yeast | RPL19A TOR yeast | VLA-4 inh | AGP1 TOR yeast
COc1ccc(CN(C)C(=O)C23CC4CC(CC(C4)C2)C3)c(OC)c1 | ? | ? | ? | 47*[may fluoresce violet] | -4 | ?
CC(C)(C)OC(=O)NCCCC1=CC2=CC(=O)C(C)(OC(=O)c3ccc(Cl)nc3)C(=O)C2=CO1 (centres undefined) | 86 | 80 | 102 | 97 | -15 | 83
CC1(C)C2CCC(C2)C1(C)NC(=O)CN1CCOCC1 (centres undefined) | 308*[may fluoresce violet] | ? | 92 | 42*[may fluoresce violet] | -7 | ?
CC1(C)NC(=O)N(CC(=O)OCC(=O)c2ccc(Cl)s2)C1=O | 107 | 94 | 112 | 97 | 6 | 108
c1ccc(OCCSc2nc3ccccc3[nH]2)cc1 | 182*[may fluoresce violet] | ? | 103 | 44*[may fluoresce violet] | 6 | ·
COC(=O)c1cc(NC(=O)COC(=O)C2COc3ccccc3O2)cc(C(=O)OC)c1 (centres undefined) | 102 | 100 | 106 | 103 | -5 | 101
COc1ccc(S(=O)(=O)N2CCC(C(=O)N(C)Cc3ccc(C)o3)CC2)cc1OC | 95 | 94 | 100 | 98 | -1 | 95
CC1(C)CC2CC(C)(CN2S(=O)(=O)c2ccc(F)cc2F)C1 (centres undefined) | 96 | 95 | 90 | 95 | 4 | 97
COc1ccc(OC)c(NC(=O)CN(Cc2ccc(F)cc2)C2CCCCC2)c1 | 101 | 110 | 96 | 104 | 15 | 105
O=[N+]([O-])c1cc([N+](=O)[O-])c2cccnc2c1Oc1ccccc1O | 89 | 87 | 150 | 87 | 32 | 94
CCCc1cc(=O)n2nc(N3CCC(C(=O)N4CCN(c5cccc(OC)c5)CC4)CC3)sc2n1 | 98 | 103 | 92 | 96 | -11 | 97
COc1ccc(OCc2nc3ccc(S(=O)(=O)Nc4ccccc4Cl)cc3[nH]2)cc1 | 181*[may fluoresce violet] | ? | 72 | 27*[may fluoresce violet] | 25 | ?
O=C(CC1S/C(=N/N=C2CCCCCC2)NC1=O)Nc1ccccc1C(F)(F)F (centres undefined) | 182*[may fluoresce violet] | ? | 71 | 46*[may fluoresce violet] | -11 | ?
COc1ccc(C(=O)Nc2ccc(C(=O)N3CCCCC3)cc2)cc1OC | 355*[may fluoresce violet] | ? | 83 | 50 | 19 | 16
CC1C(=O)Nc2ccccc2N1C(=O)c1ccc(Cl)c(Cl)c1 (centres undefined) | 109 | 103 | 94 | 110 | 12 | 106
CCOc1cc(/C=C2\C(=O)ON=C2c2ccccc2)ccc1OC | 93 | 101 | 118 | 101 | 9 | 78
O=C1c2ccccc2C2=Nc3ccccc3SC(c3cccc(F)c3)C12 (centres undefined) | 180* | 101 | 119 | 103 | -11 | 94
O=C1Nc2ccccc2C1(O)c1ccccc1O (centres undefined) | ? | ? | ? | 31*[may fluoresce violet] | 8 | ?
c1ccc(-c2csc3ncnc(N4CCN(Cc5ccc6c(c5)OCO6)CC4)c23)cc1 | 103 | 102 | 88 | 99 | i | 94
CCN(c1ccccc1)S(=O)(=O)c1csc(C(N)=O)c1 | 115 | 101 | 98 | 100 | -11 | 100
Cc1ccccc1OC1CCN(C(=O)C2CCC(=O)N(C3CCCC3)C2)CC1 (centres undefined) | 99 | 100 | 156* | 88 | -20 | 105
NC(=O)c1cccc(NC(=O)CCCCC(=O)Nc2cccc(C(N)=O)c2)c1 | 645*[may fluoresce violet] | ? | 77 | 23*[may fluoresce violet] | -1 | ?
O=C(Nc1nc2c(s1)CN(Cc1ccccc1)CC2)c1cccc(S(=O)(=O)N2CCc3ccccc32)c1 | ? | ? | ? | 20*[may fluoresce violet] | -20 | ?
Cc1cc(S(=O)(=O)Nc2ccc3cn[nH]c3c2)c(C)cc1Cl | 92 | 94 | 85 | 95 | 1 | 89
O=C(c1ccc(Cl)cc1Cl)N1CCSCC1 | 99 | 92 | 111 | 97 | -2 | 106
SMILES | MEP2-GFP yeast | CIT2 TOR yeast | LAP4 TOR yeast | RPL19A TOR yeast | VLA-4 inh | AGP1 TOR yeast
Cc1ccc2c(c1)nnn2C1CCN(S(=O)(=O)c2ccc(C(=O)N3CC(C)CC(C)C3)cc2)CC1 (centres undefined) | 317*[may fluoresce violet] | ? | 78 | 30*[may fluoresce violet] | 9 | ?
CCOc1ccc(C(C)=O)cc1N1C(=O)C2C3C=CC(C3)C2C1=O (centres undefined) | 107 | 103 | 101 | 106 | 5 | 112
Cc1nn(C(=O)c2ccco2)c(C)c1Sc1ccc(Br)cc1 | 118 | 103 | 104 | 99 | 28 | 104
Cc1cccc(N2CCN(Cc3cn(C)nc3-c3ccccc3F)CC2)n1 | 100 | 99 | 96 | 105 | 8 | 99
C=CCNC(=S)N/N=C(\C)c1cccc(OC)c1 | 217* | 100 | 123 | 106 | 10 | 94
Cc1cc2nc3c(=O)[nH]c(=S)[nH]c3nc2cc1NC(=O)C(F)(F)F | 100 | 95 | 93 | 98 | 3 | 93
CC(=O)c1ccc(NC(=O)CN2CCCC2)cc1 | 102 | 103 | 88 | 100 | 5 | 99
O=c1[nH]c(CN2CCCCC2)nc2c1C1(CCCCC1)Cc1ccccc1-2 | 115 | 157* | 120 | 120 | -2 | 112
CN1CCN(CC(=O)N2CCn3c4c(c5cc(C6CCCCC6)ccc53)CCCC42)CC1 (centres undefined) | 104 | 89 | 169* | 91 | 46 | 99
COc1ccc(Nc2cc(C(=O)NCCCN3CCOCC3)c3ccccc3n2)cc1 | 103 | 96 | 94 | 99 | -4 | 95
S=c1[nH]nc(-c2ccccc2)n1/N=C/C=C/c1ccco1 | 99 | 96 | 96 | 96 | -17 | 88
C[C@H](NC(=O)c1nc[nH]c1C(=O)N[C@@H](CCCCN)C(=O)OC(C)(C)C)C(=O)OCc1ccccc1 | 104 | 109 | 109 | 105 | 4 | 113
CC(Oc1ccccc1)C(=O)N/N=C/c1ccccn1 (centres undefined) | 100 | 99 | 100 | 100 | 3 | 104
N#CC1=C(N)OC2=C(CC/C2=C\c2ccccc2)C1c1ccccc1 (centres undefined) | 188*[may fluoresce violet] | ? | 107 | 95 | -163 | 19
C#CC[N+]1(CC#Cc2ccccc2)CCOCC1 | 194*[may fluoresce violet] | ? | 99 | 38*[may fluoresce violet] | 3 | ?
CCCCOC(=O)c1ccc(N)cc1 | 96 | 82 | 93 | 99 | 8 | 88
COc1ccc(CN2C(=O)c3cccnc3C2=O)cc1S(=O)(=O)N1CCOc2ccc(Cl)cc21 | 111 | 91 | 102 | 98 | 20 | 99
COc1ccc(-c2noc(CCC(=O)NCCCN3CCC(Cc4ccccc4)CC3)n2)cc1 | 94 | 101 | 97 | 97 | 17 | 97
O=C(Nc1cccc(Cl)c1N1CCCC1)c1ccc([N+](=O)[O-])o1 | 82 | 67 | 211* | 82 | 6 | 81

Screening results from PubChem.
